Tests used:
Experiment in all cases: PBM binding z-score (relative to random genomic background probes); higher = stronger binding; sequences stand for … in GC…GCGATTGACAGCGTAGAATGAAGG
[1] = system: FXR:RXRa (NR concentration 270 nM, RXRa partner concentration 90 nM)
Procedure, shortened: (§1)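 Binding z-scores take random background probes as their reference. They come from custom Agilent 4×180K protein-binding microarrays incubated 1 h with ligand-free nuclear receptor dimers, with antibodies against each partner (one per run) detecting binding. Scanned fluorescence was regression-normalized.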

[2] = system: LXRa:RXRa (NR concentration 270 nM, RXRa partner concentration 90 nM)
Procedure, shortened: as §1

[3] = system: LXRa homodimer (NR concentration 270 nM)
Procedure, shortened: as §1

[4] = system: LXRb:RXRa (NR concentration 270 nM, RXRa partner concentration 90 nM)
Procedure, shortened: as §1

[5] = system: LXRb homodimer (NR concentration 270 nM)
Procedure, shortened: as §1

[6] = system: PPARa:RXRa (NR concentration 270 nM, RXRa partner concentration 90 nM)
Procedure, shortened: as §1

[7] = system: PPARg:RXRa (NR concentration 180 nM, RXRa partner concentration 90 nM)
Procedure, shortened: as §1

[8] = system: PPARg:RXRa 270nM:90nM, anti-RXR (NR concentration 270 nM, RXRa partner concentration 90 nM)
Procedure, shortened: as §1

[9] = system: PPARg:RXRa 30nM:10nM, anti-RXR (NR concentration 30 nM, RXRa partner concentration 10 nM)
Procedure, shortened: as §1

[10] = system: PPARg:RXRa 90nM:30nM, anti-RXR (NR concentration 90 nM, RXRa partner concentration 30 nM)
Procedure, shortened: as §1

[11] = system: PPARg:RXRa DBDmut IVT, anti-RXR (DBD mutation: RXRa K156A/R161A, NR concentration 270 nM, RXRa partner concentration 90 nM)
Procedure, shortened: as §1

[12] = system: PPARg:RXRa IVT, anti-PPARg (NR concentration 270 nM, RXRa partner concentration 90 nM)
Procedure, shortened: as §1

[13] = system: PPARg DBDmut:RXRa IVT, anti-PPARg (DBD mutation: PPARg1 K132A/R137A, NR concentration 270 nM, RXRa partner concentration 90 nM)
Procedure, shortened: as §1

[14] = system: PPARg DBDmut IVT, anti-PPARg (DBD mutation: PPARg1 K132A/R137A, NR concentration 270 nM)
Procedure, shortened: as §1

[15] = system: PPARg homodimer (NR concentration 180 nM)
Procedure, shortened: as §1

[16] = system: PXR:RXRa (NR concentration 270 nM, RXRa partner concentration 90 nM)
Procedure, shortened: as §1

[17] = system: PXR homodimer (NR concentration 270 nM)
Procedure, shortened: as §1

[18] = system: RARa:RXR (NR concentration 270 nM, RXRa partner concentration 90 nM)
Procedure, shortened: as §1

[19] = system: RARa homodimer (NR concentration 270 nM)
Procedure, shortened: as §1

[20] = system: RARb:RXRa (NR concentration 270 nM, RXRa partner concentration 90 nM)
Procedure, shortened: as §1

Sequence	PBM binding z-score [1]	PBM binding z-score [2]	PBM binding z-score [3]	PBM binding z-score [4]	PBM binding z-score [5]	PBM binding z-score [6]	PBM binding z-score [7]	PBM binding z-score [8]	PBM binding z-score [9]	PBM binding z-score [10]	PBM binding z-score [11]	PBM binding z-score [12]	PBM binding z-score [13]	PBM binding z-score [14]	PBM binding z-score [15]	PBM binding z-score [16]	PBM binding z-score [17]	PBM binding z-score [18]	PBM binding z-score [19]	PBM binding z-score [20]
ATCGAAAGGTCGTGAGGAGAGTATACAGAAAGGC	5.47	4.45	0.57	3.32	1.13	4.93	3.66	4.22	1.53	2.94	0.395	1.64	1.22	1.09	2.69	3.21	0.666	4.09	0.902	3.91
CCTGCTAGGTCATGATCAGCTAATCTACAGTATG	3.25	2.63	0.02	1.94	-0.0541	3.31	2.28	2.56	0.674	1.56	4.52	3.32	0.5	0.49	0.98	1.19	-0.328	2.08	0.216	3.7
TCTTTTAGTTGATTAGGGCAACCGAAACAGCGGA	1.17	0.955	0.422	0.976	2.11	1.45	0.152	2.66	4.27	3.34	2.25	2.54	2.77	2.73	1.2	0.77	0.929	0.951	1.25	1.79
TGAATGAGGTTATAAGATCAGGGACCGTTGCAAA	1.45	1.26	0.0374	1.01	-0.286	2.6	1.45	2.32	0.865	1.63	1.22	1.99	0.832	-0.0564	0.812	0.874	0.0306	1.43	-0.64	1.33
CGTCCACGGTCAGAGAGGTCAGTGAATGCCGAGT	2.16	1.89	1.45	1.77	-0.73	2.33	0.382	0.996	-0.638	0.247	0.449	1.17	-1.02	-1.36	2.07	3.13	2.89	2.83	0.503	3.95
ATCTCTAGGTAAAGTTCAGTGTAAGATCGATAGA	1.55	2.13	2.27	1.55	1.1	2.47	3.17	4.49	2.44	4.28	2.66	2.9	1.2	1.55	2.13	2.21	2.38	1.53	1.49	2.56

— the supplement of paper PMC6555819
